This note sets out measurements from PubChem BioAssay (NCATS).

Assay [1] in a line: qHTS to identify inhibitors of the type 1 interferon - major histocompatibility complex class I in skeletal muscle: primary screen against the NCATS LOPAC collection (AID 1347405).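 Note: lytic HiBiT luminescence reporting HLA-B protein level.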 Note: potency is the fitted concentration of half-maximal effect. The procedure, abridged: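 Cells: C25cl48 human myoblasts, HiBiT-tagged HLA-B*08:01, stimulated with IFN-beta 4.0 ng/ml. Compounds are titrated 1:4.3 over 7 points from 46 uM final and incubated 24 hrs; endogenous MHC class I is quantified by HiBiT lytic luminescence.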
A general note: qHTS replaces the single test concentration by a dilution series.

Assay [2] in a line: qHTS for inhibitors of adenylyl cyclases using a fission yeast platform: a pilot screen against the NCATS LOPAC library (AID 1347410). The procedure, abridged: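 Growth medium went into the plates first, then compounds were pinned (final up to 57 µM), then CHP2027 yeast were added. Plates were incubated overnight (18 h) at 30C in the dark, and GFP was measured by laser scanning cytometry.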

Assay [3] can be described thus: Validation qHTS assay for inhibitors of Activation Induced Cytidine Deaminase (AID): UDG Counterscreen signal (AID 1347427). The procedure, abridged:
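Counterscreen read of UDG activity (2 U/mL, 4/3x) in the FRET deamination format with AID (1 uM, 4/3x), DJC20/DJC23 substrates (250 nM, 4x), 4 h at room temperature. NaOH stop, fluorescence at 560 ex/665 em.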

In assay [4] the target is Single-stranded DNA cytosine deaminase (Homo sapiens) (UniProt Q9GZX7). Briefly: Validation qHTS assay for inhibitors of Activation Induced Cytidine Deaminase (AID): AID signal (AID 1347429). In outline:
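In this coupled qHTS, AID deaminates a FRET-labelled ssDNA substrate in the presence of UDG over 4 hr at room temperature. Compounds span up to 114 uM final.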

A short description of assay [5]: Primary qHTS for Huh7 cytotoxicity: counterscreen for inhibitors of MERS-S pseudotyped particle cell entry (AID 1479147; calls by dose curve).
A short description of assay [6]: Primary qHTS for Vero E6 cytotoxicity: counterscreen for inhibitors of SARS-S pseudo-typed particle cell entry (AID 1479150; calls by dose curve).
The target of assay [7] is Calcium and integrin-binding protein 1 (Homo sapiens) (UniProt Q99828). Briefly: Validation qHTS for Identification of Calcium Integrin Binding protein 1 (CIB1) Competitor (AID 1508618). The procedure, abridged: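 CIB1-GST (1 uM final) in 5 mM HEPES pH 7.4, 125 mM NaCl, 5 mM CaCl2, 0.01% Tween20 was preincubated 15 min at room temperature with compound (up to 114 uM), then FITC-alphaIIb peptide (100 nM) added for 15 min; fluorescence polarization read.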

Assay [8] can be described thus: Primary qHTS for inhibitors of La Crosse Virus (LACV) - induced cell death in SH-SY5Y cells (AID 1508616).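 Note: top concentration of the series differs between compounds; higher means more rescue of cells from virus-induced death.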 In outline: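 Readout was luminescence from ATPLite 1step added after a 6-day LACV infection (0.01 MOI) of SH-SY5Y cells that had received pin-transferred compound 24 hr after seeding.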
In assay [9] the target is Calcium and integrin-binding protein 1 (Homo sapiens) (UniProt Q99828). Briefly: Primary qHTS for Identification of Calcium Integrin Binding Protein 1 (CIB1) Competitor (AID 1508620). Note: top concentration of the series differs between compounds. In outline: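 Fluorescence polarization competition: GST-tagged CIB1 (1 uM final) preincubated with compound 15 min at room temperature, then FITC-labelled alphaIIb peptide (100 nM final) added. After 15 min at room temperature, polarization read at Ex 480/Em 540.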

The nature of assay [10]: qHTS to identify inhibitors of the type 1 interferon - major histocompatibility complex class I in skeletal muscle: primary screen against the NCATS Mechanism Interrogation Plate v5.0 (MIPE) Libary (AID 1347411). Note: nearly all actives have a fitted effect of over 65% in size. Note: potency is the fitted concentration of half-maximal effect. In outline:
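Cells were genome-edited human myoblasts carrying a HiBit tag on endogenous HLA-B. They were treated with IFN-beta (4.0 ng/ml) and titrated compounds (top 46 uM) for 24 hrs before lytic HiBiT detection.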

Assay [11] can be described thus: qHTS to identify inhibitors of the type 1 interferon - major histocompatibility complex class I in skeletal muscle: primary screen against the NCATS Pharmaceutical Collection (AID 1347407).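 Note: luminescence of HiBiT knocked into endogenous HLA-B as interferon-induced MHC class I level.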 The procedure, abridged: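 Cells were seeded with 4 ng/ml IFN-beta, incubated 1 h, then dosed with compounds over eight 1:5 steps up to 46 uM final. After 24 h at 37 C, HiBiT lytic reagent was added and luminescence read after 10 min lysis in the dark.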

Assay [12] has as its target Protein phosphatase 1D (Homo sapiens) (UniProt O15297). Briefly: RapidFire Mass Spectrometry qHTS Assay for Modulators of WT P53-Induced Phosphatase 1 (WIP1) (AID 1347424).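 Note: amount of dephosphorylated VEPPL-S-QETFS peptide product formed by WIP1; series mostly up to about 63 µM.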 The procedure, abridged: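 10 nM WIP1 preincubated with compounds 1 hr at room temperature in pH 7.5 Tris buffer with 30 mM MgCl2, 1 mM TCEP; 2 uM VEPPL-pS-QETFS phosphopeptide for 5 min, formic acid quench; dephosphorylated product quantified by RapidFire MS against labelled standard.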

For assay [13] the target is unchanged. Briefly: Rhodamine-PBP qHTS Assay for Modulators of WT P53-Induced Phosphatase 1 (WIP1) (AID 1347425). The procedure, abridged:
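Read-out: Rhodamine-PBP fluorescence (ex 525/em 598 nm) for released Pi, read each minute for 11 min after adding 10 uM VEPPL-pS-QETFS; signal taken as f1 minus pre-substrate f0. Enzyme 5 nM WIP1 with 1 hr room-temperature compound preincubation.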

Assay [14] can be described thus: Primary qHTS for inhibitors of SARS-S pseudo-typed particle cell entry (AID 1479145; calls by dose curve; note: series mostly up to about 57 µM; nearly all actives have a fitted effect of over 45% in size).
The nature of assay [15]: Primary qHTS for inhibitors of MERS-S pseudo-typed particle cell entry (AID 1479149; calls by dose curve; note: nearly all actives have a fitted effect of over 60% in size).

Records with an inconclusive call do not appear. Active and inactive are the calls of the source. Unless noted, calls come from the whole dose curve; as a rule, active = well fitted curve in the direction sought with a large enough effect; inconclusive = small, poorly fitted or top-dose-only effect, or another doubt; inactive = no such curve, though single readings can be large; an effect the other way counts as inactive or inconclusive.

Chain of Single-stranded DNA cytosine deaminase (Homo sapiens) (Q9GZX7 whole entry, looked up): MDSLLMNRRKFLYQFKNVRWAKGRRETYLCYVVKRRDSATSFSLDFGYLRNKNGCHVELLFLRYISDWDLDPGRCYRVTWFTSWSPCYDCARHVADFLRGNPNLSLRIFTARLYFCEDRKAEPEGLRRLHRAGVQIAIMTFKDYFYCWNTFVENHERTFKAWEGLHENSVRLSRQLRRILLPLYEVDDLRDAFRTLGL
Chain of Calcium and integrin-binding protein 1 (Homo sapiens) (Q99828 whole entry, looked up): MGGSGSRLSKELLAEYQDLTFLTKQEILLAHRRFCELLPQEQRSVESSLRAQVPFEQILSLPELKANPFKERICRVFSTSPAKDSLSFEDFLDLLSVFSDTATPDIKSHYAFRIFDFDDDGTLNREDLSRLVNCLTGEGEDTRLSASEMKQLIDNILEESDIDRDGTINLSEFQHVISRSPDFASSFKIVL
Chain of Protein phosphatase 1D (Homo sapiens) (O15297 whole entry, looked up): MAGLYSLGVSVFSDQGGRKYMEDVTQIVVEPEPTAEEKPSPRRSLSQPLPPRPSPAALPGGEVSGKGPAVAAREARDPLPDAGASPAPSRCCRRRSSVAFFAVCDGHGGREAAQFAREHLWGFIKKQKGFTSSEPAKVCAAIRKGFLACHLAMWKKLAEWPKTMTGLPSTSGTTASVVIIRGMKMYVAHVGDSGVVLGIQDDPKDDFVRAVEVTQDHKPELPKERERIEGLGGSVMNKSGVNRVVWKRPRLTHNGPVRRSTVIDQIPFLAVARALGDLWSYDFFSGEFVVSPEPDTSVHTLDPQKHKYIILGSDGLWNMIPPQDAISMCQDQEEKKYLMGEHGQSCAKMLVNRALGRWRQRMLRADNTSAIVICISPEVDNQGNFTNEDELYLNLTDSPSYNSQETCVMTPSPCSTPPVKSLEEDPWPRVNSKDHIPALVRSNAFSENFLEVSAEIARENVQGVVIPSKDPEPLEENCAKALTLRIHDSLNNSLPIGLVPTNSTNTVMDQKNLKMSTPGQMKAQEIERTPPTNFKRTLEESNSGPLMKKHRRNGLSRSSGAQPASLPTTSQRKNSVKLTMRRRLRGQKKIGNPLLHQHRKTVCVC

For the compound `CC(C)NC(C)Cc1ccc(I)cc1` (stereo not drawn), the Potency entry in assay [1], in assay [5] and in [6] was “inactive” in each case. Besides, the compound was classed as inactive in assay [2], in assay [3], in assay [4] and in assay [7].
For the compound `COc1cc(C(O)CN)ccc1O` (stereo not drawn), the Potency entry in assay [1] is “inactive”. Moreover, the result in [2], in assay [3], in assay [4], in assay [8] and in assay [7] was inactive.
`NC1CC1c1ccccc1` (stereo not drawn): the Potency entry in assay [1] was “inactive”. Besides, the compound was classed as inactive in assay [2], in assay [3], in assay [4], in assay [8], in [7] and in assay [9].
`C[C@]12CCC3C(CC[C@H]4C[C@H](O)CC[C@]34C)C1CC[C@@H]2C(=O)CO` (stereo partly drawn): the Potency entry in [1] is “inactive”. For the same compound, the result in [2], in [3], in assay [4], in [8] and in assay [7] was inactive.
`NCc1cc(=O)[nH]o1`: the Potency result in assay [1] is “inactive”. The compound was classed as inactive in [2], in assay [3], in [4], in [8] and in [7].
For `CC[C@@]1(O)C(=O)OCc2c1cc1n(c2=O)Cc2cc3ccccc3nc2-1`, the values for the Potency in assay [1] and in assay [10] were 708 nM (active) and 2080 nM (active), respectively. Also, the call in [2], in assay [3], in assay [4], in assay [8], in assay [7] and in assay [9] was inactive.
On to `CNCCc1c[nH]c2ccc(O)cc12`, for which, in [1], the Potency result is “inactive”. Besides, the outcome in assay [2], in assay [3], in assay [4], in [8] and in assay [7] was inactive.
As for `CCCCc1ccc(C(=O)O)nc1`, the Potency entry in assay [1] was “inactive”. The call in assay [2], in assay [3], in [4], in [8] and in assay [7] was inactive.
Consider `NC(CP(=O)(O)O)C(=O)O` (stereo not drawn), for which, in assay [1], the Potency entry is “inactive”. Further, the result in assay [2], in assay [3], in assay [4], in assay [8] and in [7] was inactive.
On to `C[C@@H](N)Cc1cnc[nH]1`, for which the Potency entry in assay [1] was “inactive”. The compound was called inactive in [2], in [3], in assay [4], in assay [8] and in [7].
Take `S=C(NC1CCCCC1)N1CCC(c2cnc[nH]2)CC1`: the Potency result in assay [1] was “inactive”. Besides, the result in assay [2], in assay [3], in assay [4], in [8], in assay [7] and in assay [9] was inactive.
Turning to `O=C(O)[C@@H]1CCN1`, the Potency entry in assay [1] was “inactive”. The compound was classed as inactive in assay [2], in [3], in assay [4], in assay [8] and in [7].
On to `Clc1cnc(Oc2ccc(Oc3ncc(Cl)cc3Cl)cc2)c(Cl)c1`, for which the Potency entry in assay [1] was “inactive”. Further, the call in assay [2], in [3], in assay [4] and in [7] was inactive.
In the case of `CC(=O)[C@H]1CCC2C3CC[C@H]4C[C@H](O)CC[C@]4(C)C3CC[C@@]21C` (stereo partly drawn), the Potency entry in assay [1] was “inactive”. For the same compound, the compound was classed as inactive in assay [2], in [3], in assay [4] and in assay [7].
Take `CCCN(CCC)[C@@H]1CCc2ccc(O)cc2C1`: the Potency entry in assay [1] was “inactive”. The result in [2], in assay [3], in assay [4], in [8] and in assay [7] was inactive.
As for `C[C@]12N[C@H](Cc3ccccc31)c1ccccc12`, in assay [1], the Potency result was “inactive”. The result in [2], in assay [3], in [4] and in assay [7] was inactive.
As to `CC(Cc1ccc(O)cc1)NCC(O)c1cc(O)cc(O)c1` (stereo not drawn), the Potency result in assay [1], in assay [12], in assay [14], in assay [5], in [15] and in assay [6] was “inactive” in each case. Further, the compound was called inactive in assay [11], in assay [2], in [13], in assay [7] and in [9].
`O=C(N[C@H]1CN2CCC1CC2)c1ccc(Cl)cc1`: the Potency entry in assay [1] and in assay [10] was “inactive” in each case. Moreover, the outcome in [2], in assay [3], in [4], in [8], in assay [7] and in assay [9] was inactive.
Regarding `CCCN1CCC[C@H](c2cccc(O)c2)C1`, in assay [1], the Potency result is “inactive”. Moreover, the compound was called inactive in assay [2], in [3], in [4], in assay [8] and in assay [7].
`CC(C)Oc1cccnc1N(C)C1CCN(Cc2ccccc2)CC1`: the Potency entry in assay [1] is “inactive”. The outcome in assay [2], in assay [3], in assay [4] and in assay [7] was inactive.
On to `O=C(O)Cc1cnc[nH]1`, for which, in assay [1], the Potency entry was “inactive”. In addition, the call in assay [2], in [3], in assay [4], in assay [8] and in assay [7] was inactive.
As to `CN1C2CCC1CC(OC(=O)c1cc(Cl)cc(Cl)c1)C2` (stereo not drawn), the Potency entry in assay [1] is “inactive”. In addition, the compound was called inactive in assay [2], in [3], in assay [4], in assay [8] and in assay [7].
As to `CC[C@@H](C(N)=O)N1CCCC1=O`, the Potency result in assay [1] and in assay [10] was “inactive” each time. Also, the compound was classed as inactive in assay [2], in assay [3], in assay [4], in [8], in assay [7] and in [9].
As to `NC(N)=NOCCC(N)C(=O)O` (stereo not drawn), in assay [1], the Potency entry was “inactive”. The outcome in [2], in [3], in assay [4], in assay [8] and in assay [7] was inactive.
Consider `CC1=NN=C(c2ccc(N)cc2)c2cc3c(cc2C1)OCO3`, for which the Potency result in assay [1] was “inactive”. For the same compound, the outcome in assay [2], in assay [3], in [4], in [8], in assay [7] and in [9] was inactive.
`C[C@@H]1O[C@H](C[N+](C)(C)C)C[C@H]1O`: the Potency entry in assay [1] was “inactive”. The compound was called inactive in assay [2], in assay [3], in assay [4], in assay [8] and in [7].
Regarding `C[N+]1(C)C2CCC1CC(OC(=O)C(CO)c1ccccc1)C2` (stereo not drawn), in [1], the Potency result is “inactive”. For the same compound, the compound was classed as inactive in assay [2], in [3], in assay [4], in [8] and in [7].
`NC(CCP(=O)(O)O)C(=O)O` (stereo not drawn): the Potency entry in assay [1] is “inactive”. Further, the compound was called inactive in [2], in assay [3], in assay [4], in assay [8] and in assay [7].
For the compound `C#CCOC(=O)C1=CCCN(C)C1`, the Potency result in [1] is “inactive”. In addition, the compound was classed as inactive in assay [2], in assay [3], in assay [4] and in [7].
As for `COC(=O)[C@@H](N)CCCN=C(N)N[N+](=O)[O-]`, the Potency result in assay [1] and in assay [10] was “inactive” throughout. Also, the call in [2], in [3], in assay [4], in [8], in assay [7] and in [9] was inactive.
Take `CS(=N)(=O)CC[C@H](N)C(=O)O` (stereo partly drawn): the Potency result in assay [1] was “inactive”. The compound was called inactive in assay [2], in assay [3], in [4], in [8] and in [7].
